This excerpt belongs to a sample that is enriched for hits.
RE007 growth inh = qHTS Assay for Inhibitors of the HIV-1 protein Vpr; S. pombe RE007 Vpr strain, BacTiter-Glo ATP luminescence, 24 h; Potency, µM (series often up to 92.2 µM), hits mostly inhibitors; AID 651644, 2012; hit rate 0.21% among 360,000; active = well fitted falling curve with a large enough effect; inconclusive = small, poorly fitted or top-dose-only effect; inactive = no such curve, though single readings can be large or run the other way; note: nearly all actives have a fitted effect of over 50% in size
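Fission yeast strain RE007, carrying one chromosomally integrated HIV-1 vpr copy, was seeded at OD 0.01 in PMG+AL medium with 23 nL pinned compound. After 24 h at 30 °C and 99% humidity, viability was read by BacTiter-Glo luminescence.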
FBPA Giardia inh = qHTS Assay for Inhibitors of Fructose-1,6-bisphosphate Aldolase from Giardia Lamblia; AID 2451, 2010; hit rate 0.71% among 290,000; Potency, µM (top dose mostly 59.6 µM), actives largely listed as inhibitors; purified Giardia FBPA; A8B2U2; note: nearly all actives have a fitted effect of over 55% in size
Target sequence (A8B2U2 whole entry, looked up): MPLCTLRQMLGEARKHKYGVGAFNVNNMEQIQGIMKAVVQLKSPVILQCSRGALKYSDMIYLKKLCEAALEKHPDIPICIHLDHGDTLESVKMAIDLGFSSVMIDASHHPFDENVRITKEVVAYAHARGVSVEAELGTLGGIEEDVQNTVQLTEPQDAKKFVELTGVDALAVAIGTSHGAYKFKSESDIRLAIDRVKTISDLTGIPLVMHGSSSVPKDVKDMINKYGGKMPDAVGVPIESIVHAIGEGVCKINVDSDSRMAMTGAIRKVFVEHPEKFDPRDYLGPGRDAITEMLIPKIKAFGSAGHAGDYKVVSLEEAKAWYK
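Giardia FBPA (40 nM reagent) was preincubated 10 min at RT with compound (up to 57.5 uM final), then substrate plus GAPDH/TPI/NAD/arsenate coupling system with diaphorase/resazurin was added; resorufin fluorescence (525/598 nm) was read after 20 min.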
TbPYK inhibitor = qHTS of Trypanosoma Brucei Inhibitors; TbPYK enzyme, Kinase-Glo Plus ATP luminescence, 45 min; Potency, µM (series often up to 76.8 µM), usual class: inhibitors; pyruvate kinase (Trypanosoma brucei), Q57TT1; hit rate 0.12% among 410,000; note: nearly all actives have a fitted effect of over 50% in size
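Screened from lowest to highest concentration, compounds were pinned into TbPYK/substrate mixtures, and ADP (130 uM final) was added. Plates sat at room temperature for 45 min prior to Kinase-Glo Plus detection by luminescence.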
Shiga toxin inh = A qHTS for Small Molecule Inhibitors of Shiga Toxin; Vero cells, Shiga toxin protein synthesis inhibition reporter; inhibition, % at 38.7 µM; hit rate 9.2% among 290,000; AID 2315, 2010; in the data active = inhibition mostly above about 28%, no sharp cut-off; inactive = mostly below about 43%
Cycloheximide cs = Cycloheximide Counterscreen for Small Molecule Inhibitors of Shiga Toxin. max response, %. AID 2314, 2010. hit rate 12% among 300,000. cell reporter, cycloheximide protein synthesis inhibition counterscreen; in the data active = max response mostly above about 13%, no sharp cut-off; inactive = mostly below about 14%; note: read at 38.3 µM for the half of the compounds with a filed dose
LmPK inhibitor = qHTS Assay for Inhibitors of Leishmania Mexicana Pyruvate Kinase (LmPK) | hit rate 0.37% among 290,000 | Potency, µM (highest dose often 57.5 µM), actives largely listed as inhibitors | AID 1721, 2009 | Q27686 | purified LmPK, Kinase-Glo ATP luminescence, 1 h
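0.1 nM LmPK, 0.5 mM PEP, 0.1 mM ADP; 50 mM imidazole pH 7.2, 7 mM MgCl2, 50 mM KCl; 1 h RT. Kinase-Glo luminescence readout, normalized to no-enzyme (full inhibition) and uninhibited wells.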
A number is an active result; – = inactive; ? = inconclusive; · = no result shown; ! = a repeat was not active; [ ] = remark or other dose. Unless noted, calls come from the whole dose curve; as a rule, active = well fitted curve in the direction sought with a large enough effect; inconclusive = small, poorly fitted or top-dose-only effect, or another doubt; inactive = no such curve, though single readings can be large; an effect the other way counts as inactive or inconclusive.

SMILES	RE007 growth inh	FBPA Giardia inh	TbPYK inhibitor	Shiga toxin inh	Cycloheximide cs	LmPK inhibitor
CCN(CC)c1nc(SCCOC(=O)Nc2ccccc2)nc(N(CC)CC)n1	–	–	–	–	16.4	–
COc1ccc(/C=C/C(=O)Nc2cc(-c3nc4ccccc4o3)ccc2OC)cc1	·	·	–	·	·	·
O=C1CS/C(=N/N=C/c2ccccc2OS(=O)(=O)c2ccccc2)N1	–	–	–	–	–	–
COc1cc(/C=C/c2sc3ccccc3[n+]2CCCS(=O)(=O)[O-])ccc1O	?	?	?	–	–	16µM
Cc1c(-c2nnc(SCC(=O)Nc3ccc(Cl)cc3)o2)nnn1-c1ccc(F)cc1	·	·	–	·	·	·
Cc1cc(Cn2nnc(-c3ccc(Br)cc3)n2)cc(C)c1O	–	·	–	·	·	·
COC(=O)c1cc(Nc2cc(C)c3ccc(O)cc3n2)cc(C(=O)OC)c1	–	–	–	–	–	–
CCOC(=O)c1ccc(NC(=O)CC2C(=O)OCCN2CC)cc1 (stereo not given)	5µM	–	–	–	–	–
O=C(CC(=O)Nc1ccccc1F)Nc1ccc2nc3n(c(=O)c2c1)CCCCC3	·	·	–	·	·	·
Clc1ccc(N=C2SCC3CCCCN23)cc1 (stereo not given)	?	–	–	77	70	–
C=CCOC(=O)c1sc(NC(=O)c2ccc(OC)cc2)nc1C	–	–	–	–	15.7	–
COC(=O)c1sc2nc(N)c(C#N)cc2c1N	–	–	–	73	30	–
CC(C)c1ccc2nc(NC(=O)C3CC3)sc2c1	–	–	–	70	52	–
Cc1c(/C=N/Nc2ccc([N+](=O)[O-])cn2)c2ccccc2n1Cc1ccccc1	–	–	–	–	20	–
O=C(Nc1ccccc1Cl)OC1CN2CCC1CC2 (stereo not given)	–	–	–	–	–	–
C/C(=N\Nc1nc2c(s1)CCCC2)c1ccccc1	–	–	–	143	43	–
COc1cccc(NC(=O)c2c(C(=O)Nc3ccccc3)sc3nc(C)cc(=O)n23)c1	·	·	–	·	·	·
O=C1O[C@H]2[C@@H](OC(O)[C@@H]2O)[C@H]1O (stereo not given in full)	·	·	–	·	·	·
COc1ccc(C/C(N)=N/OC(=O)c2cccc([N+](=O)[O-])c2)cc1	–	–	–	–	–	–
C/C(=N/NC(=O)c1ccc(C(C)(C)C)cc1)c1cccnc1	–	·	–	·	·	·
FC(F)Oc1ccc(N=C2SCC3CCCCN23)cc1 (stereo not given)	–	–	–	131	53	–
COC(=O)c1ccccc1NC(=O)c1ccc(F)cc1F	·	·	·	–	–	·
COc1ccc(-c2noc(CN(C)Cc3ccc(C)o3)n2)cc1	–	–	–	34.8	11.1	–
c1ccc(-c2cn3ccccc3n2)cc1	–	·	–	·	·	·
S=C(Nc1cccnc1)NC1CCCC1	–	–	–	–	–	–
SMILES	RE007 growth inh	FBPA Giardia inh	TbPYK inhibitor	Shiga toxin inh	Cycloheximide cs	LmPK inhibitor
O=C(NCCc1ccc(C(F)(F)F)cc1)C1CCC(=O)N(CCc2cccc(F)c2)C1 (stereo not given)	–	·	–	–	16	–
CO[C@]12C(COC(N)=O)C3=C(C(=O)C(C)=C(N)C3=O)N1CC1NC12 (stereo not given in full)	·	?	–	·	·	·
Cc1ccsc1/C=N\Nc1cn[nH]c(=O)c1Cl	–	–	–	–	31	–[11.5 µM]
O=c1ccc2c(OCCCCc3ccccc3)c3ccoc3cc2o1	·	–	·	·	·	·
C=C(C)C(=O)/C=C/CCC/C=C/C(=O)OCC	·	–	·	·	·	·
CCn1nnc(NC(=O)c2ccc(C(C)(C)C)cc2)n1	–	–	–	–	36.3	–
Cc1ccccc1OC(C)C(=O)Nc1ccc2c(c1)OCCO2 (stereo not given)	–	·	–	–	34	–
COc1ccccc1C(=O)Nc1ccc2c(c1)nc1n2CCSC1	–	–	–	60.3	24.0	–
CCOc1ccc(/C(O)=C2/C(=O)C(=O)N(CC3CCCO3)C2c2ccco2)cc1 (stereo not given)	–	–	–	42.0	15.3	–
N#CCC(=O)N/N=C\c1cc(Br)ccc1OC/C=C/c1ccccc1	–	·	–	98	26	–
Cc1ccc(-c2nn(-c3ccccc3)cc2/C=N/NS(=O)(=O)c2ccccc2)cc1	–	–	–	–	36.1	–
COc1ccc(C(=O)Nc2sc3c(c2C(N)=O)CCCC3)cc1OC	·	–	·	59.9	42.1	·
Cc1cc(Cl)cc2sc(NC(=O)c3ccco3)nc12	–	–	–	50	51	–
C[C@@H]1CCC2[C@](C)(CO)[C@@H](O)CC[C@]2(C)[C@]12CCC(CO)(CCO)O2 (stereo not given in full)	·	–	·	·	·	·
Cc1ccc(NC(=O)COC(=O)c2ccnn2C)cc1	–	–	–	–	31.6	–
Cc1ccc2c(=O)cc(C(=O)Nc3ccc(S(=O)(=O)Nc4nc(C)cc(C)n4)cc3)oc2c1	·	·	–	·	·	·
Cc1ccc(-n2nc(C)c3c(C)cc(=O)[nH]c32)cc1	–	–	–	–	21	–
Cc1oc2ccc(OS(C)(=O)=O)cc2c1C(=O)OC(C)C	–	–	–	–	–	–
COc1ccccc1CNC(=O)C1CCCN(C(=O)c2cnn(-c3ccc(F)cc3)c2-n2cccc2)C1 (stereo not given)	·	·	–	·	·	·
COc1ccc(OCC(=O)Nc2ccc(C)cc2)cc1	–	–	–	60	26	–
Cc1cccc(C(=O)N2CCCC(N3CCN(Cc4ccc5c(c4)OCO5)CC3)C2)n1 (stereo not given)	–	–	–	–	25	–
Cc1cc(=O)[nH]c(N=N/C(=N/Nc2ccccc2C)c2ccccc2)n1	–	–	–	–	–	?
C/C(CC(=O)Nc1ccc(C)c(Cl)c1)=N\NC(=O)c1ccco1	–	–	–	94	45	–
CCOC(=O)C(C)On1c(-c2ccccc2)nc2ccc([N+](=O)[O-])cc21 (stereo not given)	–	?	–	50	35	–
C(=N\NC(=Nc1ccccc1)c1ccccn1)/c1ccccn1	–	–	–	–	14	–
SMILES	RE007 growth inh	FBPA Giardia inh	TbPYK inhibitor	Shiga toxin inh	Cycloheximide cs	LmPK inhibitor
CSCCC(N)C(=O)O (stereo not given)	·	–	–	–	–	·
CCN(CC)CCCN1C(=O)C(=O)/C(=C(/O)c2ccc(Cl)cc2)C1c1ccccn1 (stereo not given)	–	–	–	–	–	–
CC1CCC(NC(=O)c2ccc(CS(=O)(=O)c3ccc(Cl)cc3)o2)CC1 (stereo not given)	·	·	–	·	·	·
Nc1ccc2nc(SCC(=O)c3ccccc3)sc2c1	–	–	–	68	45	–
O=C(N/N=C\c1ccc(F)cc1)c1ccc(F)cc1	–	–	–	75	47	–[11.5 µM]
CCOC(=O)c1ccc(NC(=O)Cn2c(=O)cc(C(F)(F)F)c3c(C)nn(C)c32)cc1	·	·	–	·	·	·
O=C(Oc1oc(-c2ccco2)nc1C=Nc1ccccc1)c1ccoc1	–	–	–	–	17	–
COC(=O)c1ccc2[nH]c(C(C)(C)O)c(C)c2c1	–	–	–	40	23	–
COc1ccccc1N1CCN(C(=O)c2nc(SC)ncc2Cl)CC1	·	·	–	·	·	·

Screening results deposited in PubChem BioAssay by National Center for Advancing Translational Sciences (NCATS).
